Results on 23 sequences are retold here after paper PMC6602471.

Whole data set: some 1,300 sequences, median “log fluorescence intensity” near 8.9, cut for the highest 2% near 13. Only a selection was taken, and the highest values are over-represented in it overall.

The assay addresses T1, ELK1 (Homo sapiens, UniProt P19419 1-428).
T1 sequence: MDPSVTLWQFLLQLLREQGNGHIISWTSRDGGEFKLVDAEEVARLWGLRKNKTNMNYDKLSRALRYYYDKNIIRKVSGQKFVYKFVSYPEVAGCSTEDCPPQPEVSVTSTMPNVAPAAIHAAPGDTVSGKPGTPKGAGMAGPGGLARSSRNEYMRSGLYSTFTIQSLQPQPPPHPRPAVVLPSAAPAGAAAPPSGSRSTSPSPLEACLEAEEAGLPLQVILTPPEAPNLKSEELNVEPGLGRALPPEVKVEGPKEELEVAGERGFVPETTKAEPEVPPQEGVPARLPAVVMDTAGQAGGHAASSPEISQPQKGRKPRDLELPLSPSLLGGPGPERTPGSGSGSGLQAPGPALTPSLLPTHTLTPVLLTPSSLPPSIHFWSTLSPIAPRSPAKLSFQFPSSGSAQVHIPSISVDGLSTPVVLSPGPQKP
Nature of the assay: custom PBM; custom protein-binding microarray; buffer, salt, pH and temperature not stated; high values mean tight binding. As to conditions: dsDNA, one strand shown.
On to “GATTAATTTCCGCCCTTATTCGCACGTGCCATAACAGTCTTGATTCGCTTGACGCTGCTG”, for which the binding signal was 12.5 log fluorescence intensity.

In the case of “CGGAATTGTCGTAAACGTCGGATATCCGGTTCTTCTGTCTTGATTCGCTTGACGCTGCTG”, the binding signal is 12.8 log fluorescence intensity.

As to “TAAAGGGAAGACGGTGGTGGTAGTTCCGGGTATTAAGTCTTGATTCGCTTGACGCTGCTG”, the binding signal was 11.1 log fluorescence intensity.

Take “CAGCATAGGACTTCTTCCCTGAAGCAGTTGATAACCGTCTTGATTCGCTTGACGCTGCTG”: the binding signal was 8.98 log fluorescence intensity.

On to “CGGAAGTGTCGTAAACGTCGGATATCCGGTTCCTCTGTCTTGATTCGCTTGACGCTGCTG”, for which the binding signal was 12.5 log fluorescence intensity.

For the sequence “CGGAAGTGTCGTAAACGTCGGATATCCGGTTCTTCAGTCTTGATTCGCTTGACGCTGCTG”, the binding signal is 12.6 log fluorescence intensity.

In the case of “CGGAAGTGTCATAAACGTCGGATATCCGGTTCTTCTGTCTTGATTCGCTTGACGCTGCTG”, the binding signal is 12.1 log fluorescence intensity.

As to “GCTGCTGCGGTGCATAGCCCACCGGATGTGACCCCGGTCTTGATTCGCTTGACGCTGCTG”, the binding signal is 10.4 log fluorescence intensity.

As for “CTGGGACTTGACCCAACTCTGCCGCGTGGGTCGTTTGTCTTGATTCGCTTGACGCTGCTG”, the binding signal was 8.91 log fluorescence intensity.

As for “CAGCATAGGACTTCTTCCCTGAAGCAATTGATAACTGTCTTGATTCGCTTGACGCTGCTG”, the binding signal was 8.96 log fluorescence intensity.

“GGAAAAAGGCCCAGGGTAACCCCGGAAGTGGGCTTAGTCTTGATTCGCTTGACGCTGCTG”: the binding signal was 10.5 log fluorescence intensity.

Turning to “CTGGGACTTGACCTAACTCTGCCACGTGGGTCGTTTGTCTTGATTCGCTTGACGCTGCTG”, the binding signal was 8.92 log fluorescence intensity.

Take “TCCGGCTACCAGCTCCACCCACTTCAGTCCTTGTAGGTCTTGATTCGCTTGACGCTGCTG”: the binding signal was 9.06 log fluorescence intensity.

“TACTGATTTATATATGCGAATGCACATGAATAGACCGTCTTGATTCGCTTGACGCTGCTG”: the binding signal is 8.91 log fluorescence intensity.

For “CACAATTTTTACAGTAATGTAGCACGCGTAGCTCCTGTCTTGATTCGCTTGACGCTGCTG”, the binding signal is 9.06 log fluorescence intensity.

Regarding “CGGGAGTGTCGTAAACGTCGGATATCCGGTTCTTCTGTCTTGATTCGCTTGACGCTGCTG”, the binding signal is 12.1 log fluorescence intensity.

Regarding “TACTGACTTATATATGCGAATGCACATGATTAGACCGTCTTGATTCGCTTGACGCTGCTG”, the binding signal is 9 log fluorescence intensity.

As for “GCTGCTGCGTTGCATACCCCACCGGATGTGACCCCGGTCTTGATTCGCTTGACGCTGCTG”, the binding signal was 10.1 log fluorescence intensity.

With “CGGAAGGGTCGTAAACGTCGGATATCCGGTTCTTCTGTCTTGATTCGCTTGACGCTGCTG”, the binding signal was 12.1 log fluorescence intensity.

Regarding “CGGAAGTGTCGTAAACTTCGGATATCCGGTTCTTCTGTCTTGATTCGCTTGACGCTGCTG”, the binding signal was 12.3 log fluorescence intensity.

Take “CGGAAGTGTCGTAAACGTAGGATATCCGGTTCTTCTGTCTTGATTCGCTTGACGCTGCTG”: the binding signal was 11.8 log fluorescence intensity.

For the sequence “GATTAATTTCTGCCCTTATTCGCACGTGCCCTAACAGTCTTGATTCGCTTGACGCTGCTG”, the binding signal was 8.97 log fluorescence intensity.

As for “GTGTATGGGATCCCATCCAACACACGTGTTAAAATGGTCTTGATTCGCTTGACGCTGCTG”, the binding signal was 9.12 log fluorescence intensity.
